Shown are actives, neighbours in structure and some others; about 10% of the full set was active somewhere.
Pf growth 48h – inhibits P. falciparum growth in the first generation, 48 h. P. falciparum luciferase growth in erythrocytes, 48 h. Potency, µM (doses to about 28.7 µM), for inactives: at the top dose activity change, negative = inhibition, actives largely listed as inhibitors. hit rate 5.9% among 310,000. AID 504832; active means well fitted inhibition curve with a large enough effect; inconclusive means small, poorly fitted or top-dose-only effect, or another doubt; inactive means no such curve, though single readings can be large or run the other way; further: on the % scale 0 is the no-effect control and ±100 the full control effect
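Parasite viability was followed by luminescence of a genomically integrated firefly luciferase. Cultures held 0.1% parasitemia at 2% hematocrit (final), incubated under 5% CO2 at 37 C.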
Pf growth 96h – P. falciparum growth inhibition at 96 hour, primary screen for plastid delayed-death inhibitors; P. falciparum luciferase reporter growth, 96 h; Potency, µM (doses to about 28.7 µM), for inactives: at the highest dose activity change, negative = inhibition, usual class: inhibitors; hit rate 6.9% among 320,000; AID 504834; active means well fitted inhibition curve with a large enough effect; inconclusive means small, poorly fitted or top-dose-only effect, or another doubt; inactive means no such curve, though single readings can be large or run the other way; further: on the % scale 0 is the no-effect control and ±100 the full control effect
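Cell-based qHTS: luciferase-tagged P. falciparum in erythrocytes (2% hematocrit, 0.05% parasitemia final) incubated with compounds for 96 hours, 37 C, 5% CO2; luciferase detection reagent then added and luminescence measured.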
NS1 function inh – blocks influenza NS1 protein function. Potency, µM (top dose mostly 46.1 µM), for inactives: at the top dose activity, positive = more growth. hit rate 0.4% among 270,000. AID 2326; further: actives are rising curves; nearly all actives have a fitted effect of over 50% in size
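Read-out: OD600 growth recovery of NS1-expressing budding yeast. Cells grown overnight at 30C in -URA glucose medium, washed, resuspended and diluted 1:100 in 2% galactose assay medium, pH 6.0. Same strain lacking NS1 served as positive control.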
SARS PLP yeast – inhibitors of SARS-CoV papain-like protease in yeast | S. cerevisiae expressing SARS-CoV PLpro, growth rescue | Potency, µM (top dose mostly 32.9 µM), without a hit: at the top dose activity, positive = growth rescue, hits mostly activators | hit rate 0.19% among 330,000 | AID 485353; further: 0% is about no effect; nearly all actives have a fitted effect of over 55% in size
The depositor's hits bear a star; ? = inconclusive; . = no result given. Unless noted, the call rests on the fitted dose curve. Potency means the concentration at half of the fitted maximal effect.

SMILES	Pf growth 48h	Pf growth 96h	NS1 function inh	SARS PLP yeast
COc1ccc(NS(=O)(=O)c2ccc(C)c(NC(=O)CNC(=O)c3ccco3)c2)cc1	-5.2%	84.0%	.	4.2%
CCOC(=O)c1ccc(NC(=S)N2CCN(CCNC3=CC(=O)CC(C)(C)C3)CC2)cc1	0.0262µM*	-18.2%	.	4.3%
O=C(NNC(=O)C1COc2ccccc2O1)c1ccccc1O (stereo not drawn)	14.5%	65.6%	.	4.2%
CCCCNC(=O)C1C2C=CC3(CN(Cc4ccc(C)cc4)C(=O)C13)O2 (stereo not drawn)	1.2%	10.4µM*	-0.3%	2.3%
CC(NC(=O)COC(=O)C1(C)CC1(Cl)Cl)c1ccccc1 (stereo not drawn)	4.9%	20.8%	.	-4.7%
O=C(O)c1ccc(CSc2nnc(COc3ccc(Cl)cc3Cl)o2)cc1	.	2.62µM*	-56.0%	0.6%
O=C(CN1C(=O)COc2ccccc21)NCCCN1CCN(Cc2ccccc2)CC1	9.6%	0.37µM*	-1.2%	?
CC(C)CN1C=C2C(=O)C(C)(OC(=O)C3CCCC3)C(=O)C=C2C=C1c1ccsc1 (stereo not drawn)	?	10.4µM*	6.9%	-1.7%
CC(C)NC(=O)c1ccc(-c2ccccc2C(F)(F)F)o1	22.0%	9.8%	2.3%	-2.0%
COc1cc(CSc2ncn[nH]2)c(OC)cc1CSc1ncn[nH]1	?	13.1µM*	2.3%	5.2%
COc1ccc(/C=N/NC(=O)c2sccc2OCc2ccc(F)cc2)cc1OC	?	11.7µM*	-12.1%	-1.5%
Cn1cc(C(=O)NCc2ccc(F)cc2)c(=O)c2cc(S(=O)(=O)N3CCCCC3)ccc21	14.7µM*	-25.1%	4.1%	-2.9%
CCC(=O)c1ccc(OCC(=O)OCC(=O)NCC2CCCO2)cc1 (stereo not drawn)	10.5%	24.1%	17.4%	-2.3%
COCCNC(=O)CN(C(=O)Cn1nnc2ccccc21)c1ccccc1C	10.7%	13.1%	2.0%	0.3%
CC(=O)Nc1nc2ccccc2n1Cc1ccccc1	?	11.7µM*	-2.2%	-3.4%
O=c1c2sccc2n(Cc2cc(=O)n3ccccc3n2)c(=O)n1-c1ccccc1	0.4%	4.65µM*	8.6%	14.8%
COc1cccc(CNC(=O)CCC2CCCN(C(=O)c3csc(C(C)C)n3)C2)c1 (stereo not drawn)	1.2%	13.1µM*	-1.4%	1.0%
COc1ccccc1NC(=O)Cc1nnc(SCC(=O)c2ccc(F)cc2)n1C	?	36.3%	11.1%	-2.3%
CCN(CC)CCCN1C=C2C(=O)C(C)(OC(=O)C3CCCC3)C(=O)C=C2C=C1c1ccsc1 (stereo not drawn)	10.4µM*	?	6.8%	1.0%
C[C@@H](NC(=O)c1nc[nH]c1C(=O)N[C@@H](Cc1ccccc1)C(=O)OC(C)(C)C)c1ccccc1	?	?	?	-0.2%
CNC(=O)C(=O)NCCN1CCN(S(=O)(=O)c2ccc3ccccc3c2)CC1	142.0%	-0.7%	3.1%	0.4%
COc1ccc(C2=Nn3c(nnc3-c3ccc(OC)cc3)SC2)cc1	10.4µM*	.	-19.2%	-26.6%
NC(=O)CSc1nnc(COc2cccc3ccccc23)o1	2.7%	11.7µM*	-6.8%	-1.8%
COc1cc2ccccc2cc1C(=O)NC(=S)Nc1nnn(C)n1	3.6%	?	24.2%	4.0%
COc1ccc(C2CC(=O)C3=C(C2)NC(C)=C(C#N)C3c2ccc(N(C)C)cc2)cc1 (stereo not drawn)	6.57µM*	10.2%	?	11.3%
SMILES	Pf growth 48h	Pf growth 96h	NS1 function inh	SARS PLP yeast
COc1ccc(N2C(=NC(=O)CCC3CCCC3)SC3CS(=O)(=O)CC32)cc1 (stereo not drawn)	8.7%	34.4%	-0.5%	9.9%
C#CCOCCOCCOCCNc1nc(OC)nc(N2CCN(C(=O)[C@H](CCC(=O)O)n3cc(C(N)CO)nn3)CC2)n1 (stereo partly drawn)	6.9%	0.0%	.	-1.5%
CCCCN(Cc1ccco1)S(=O)(=O)c1csc(C(N)=O)c1	15.6%	9.28µM*	-4.1%	-9.0%
COc1cccc(CNC(=O)CCNS(=O)(=O)c2cccs2)c1	25.3%	1.17µM*	-10.1%	-1.9%
Cc1ccc(/C=C/C(=O)OCC(=O)NC(=O)NCc2ccco2)cc1	-17.4%	4.4%	.	-6.2%
O=C(O)CCC(=O)Nc1ccc(-n2ccc(C(F)(F)F)n2)cc1	1.65µM*	58.3%	1.1%	-0.5%
O=C(O)c1cccc(NC2=C(N3CCOCC3)C(=O)c3ccccc3C2=O)c1	7.2%	32.3%	-0.4%	-1.3%
